Several values for one entry are separate records, joined by “and”; a condition that tells them apart may be missing. Equal entries are not always repeated. The panel holds about 83,000 compounds, 20% with a hit somewhere; the sample as a whole holds those more often.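 Percent growth is the endpoint: 0 to 100 indicates growth inhibition (40 means 60% inhibition), 0 means no net growth, and negative values indicate cell death.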 Activity calls are given as the source filed them. The calls were made as follows: active = growth percent below 10; inactive = the rest.
Legend:
Experiment in all cases: NCI-60 one-dose screen, 48 h (100 = growth as untreated, 0 = no growth, -100 = all killed)
DU-145 prostate = conditions: 10 µM unless noted
K-562 leukemia = conditions: 10 µM
MALME-3M melanoma = conditions: 10 µM
MDA-MB-231 breast = conditions: 10 µM
RXF 393 renal = conditions: 10 µM unless noted
SF-268 CNS = conditions: 10 µM
SF-295 CNS = conditions: 10 µM
SF-539 CNS = conditions: 10 µM
UACC-257 melanoma = conditions: 10 µM
HCT-15 colon = conditions: 10 µM
HT29 colon = conditions: 10 µM
SNB-75 CNS = conditions: 10 µM
SNB-19 CNS = conditions: 10 µM
U251 CNS = conditions: 10 µM unless noted
PC-3 prostate = conditions: 10 µM
SK-MEL-5 melanoma = conditions: 10 µM unless noted
UACC-62 melanoma = system: UACC-62 melanoma
LOX IMVI melanoma = conditions: 10 µM unless noted
SK-MEL-28 melanoma = conditions: 10 µM
M14 melanoma = conditions: 10 µM

Measured: growth

CCC(C)(C)c1cc(O)c(C(C)(C)CC)cc1O
inactive: DU-145 prostate 76.5% | K-562 leukemia 39.8% | MALME-3M melanoma 102% | RXF 393 renal 32.5% | SF-268 CNS 43.3% | SF-295 CNS 24.6% | SF-539 CNS 43% | UACC-257 melanoma 51% | HCT-15 colon 43.8% | HT29 colon 28.5% | SNB-75 CNS 52.1% | SNB-19 CNS 21.8% | U251 CNS 30.4% | PC-3 prostate 32.3% | SK-MEL-5 melanoma 22.8% | UACC-62 melanoma; 10 µM 35.4% | LOX IMVI melanoma 13%
active: MDA-MB-231 breast 6.91%

COc1cccc2c1C(=O)c1c(O)c3c(c(O)c1C2=O)C[C@@](O)(C(C)=O)C[C@@H]3OC1CC(N)C(O)C(C)O1 (stereo partly specified)
active: DU-145 prostate -11.4% | K-562 leukemia -49.5% | MALME-3M melanoma -77.1% | MDA-MB-231 breast -17.9% | RXF 393 renal -46.9% | SF-268 CNS -14.5% | SF-295 CNS -26.9% | SF-539 CNS -70.9% | UACC-257 melanoma -33.3% | HCT-15 colon 3.22% | HT29 colon 1.89% | SNB-75 CNS -82.7% | SNB-19 CNS -9.95% | U251 CNS 3.16% | PC-3 prostate -25.8% | SK-MEL-5 melanoma -90.5% | UACC-62 melanoma; 10 µM -71.8% | UACC-62 melanoma; 50 µM -98.9% and -100% | LOX IMVI melanoma 1.63% | SK-MEL-28 melanoma -51%

Cc1cc(NS(=O)(=O)c2ccc(N=Nc3cc(N=Nc4ccc(S(=O)(=O)Nc5cc(C)nc(C)n5)cc4)c4c(NC(=O)C(Cl)Cl)cccc4c3OC(=O)C(Cl)Cl)cc2)nc(C)n1 (tested in a mixture with another compound)
inactive: DU-145 prostate 118% and 110% | K-562 leukemia 108% and 117% | MALME-3M melanoma 101% and 94% | MDA-MB-231 breast 81.8% and 68.1% | RXF 393 renal 110% and 93% | SF-268 CNS 108% and 115% | SF-295 CNS 86.2% | SF-539 CNS 99.3% and 108% | UACC-257 melanoma 101% and 92.8% | M14 melanoma 113% and 111% | HCT-15 colon 88.8% and 84.2% | HT29 colon 118% | SNB-75 CNS 75.6% and 61.7% | SNB-19 CNS 97.4% and 95.7% | U251 CNS 97.5% and 97.7% | PC-3 prostate 97.4% and 106% | SK-MEL-5 melanoma 96.9% and 87.6% | UACC-62 melanoma; 10 µM 99.8% and 95.8% | LOX IMVI melanoma 92.6% and 104% | SK-MEL-28 melanoma 111%

CC[N+](CC)=c1ccc2nc3c(cc(N)c4ccccc43)oc-2c1
active: DU-145 prostate -60% | K-562 leukemia 1.13% | MALME-3M melanoma -60.9% | MDA-MB-231 breast -71.5% | RXF 393 renal -23.7% | SF-268 CNS -54% | SF-295 CNS -83% | SF-539 CNS -79.7% | UACC-257 melanoma -70.2% | M14 melanoma -56.9% | HCT-15 colon -54.6% | HT29 colon 5.58% | SNB-75 CNS -73.4% | SNB-19 CNS -64.3% | U251 CNS -76.1% | PC-3 prostate -48.8% | UACC-62 melanoma; 10 µM -79.9% | LOX IMVI melanoma -58.7% | SK-MEL-28 melanoma -61.8%

O=C(Nc1ccc(C(=O)O)c(O)c1)c1ccccc1
inactive: DU-145 prostate 108% and 126% | K-562 leukemia 101% and 102% | MALME-3M melanoma 88.5% and 92.3% | MDA-MB-231 breast 98.5% and 104% | RXF 393 renal 112% and 107% | SF-268 CNS 108% and 121% | SF-295 CNS 106% and 95.1% | SF-539 CNS 98% and 104% | UACC-257 melanoma 98.5% and 94.3% | HCT-15 colon 104% and 99% | HT29 colon 103% and 105% | SNB-75 CNS 96.4% and 96.3% | SNB-19 CNS 107% and 102% | U251 CNS 96.6% and 104% | PC-3 prostate 91% and 97.5% | SK-MEL-5 melanoma 107% and 106% | UACC-62 melanoma; 10 µM 96.7% and 96.4% | LOX IMVI melanoma 97.4% and 97%

NC1=C(Cl)C(=O)c2ccccc2C1=O
active: MALME-3M melanoma -26.3% | SNB-75 CNS -0.135% | SK-MEL-5 melanoma -80.8% | UACC-62 melanoma; 10 µM -41.4%
inactive: DU-145 prostate 27.1% | K-562 leukemia 57% | MDA-MB-231 breast 72.1% | RXF 393 renal 103% | SF-268 CNS 71.7% | SF-295 CNS 41% | SF-539 CNS 75.4% | UACC-257 melanoma 56.6% | HCT-15 colon 51% | HT29 colon 58.8% | SNB-19 CNS 72.1% | U251 CNS 50.5% | PC-3 prostate 53% | LOX IMVI melanoma 19.2%

O=C1NC(=O)c2cc([N+](=O)[O-])ccc21
inactive: DU-145 prostate 112% | K-562 leukemia 119% | MALME-3M melanoma 106% | MDA-MB-231 breast 107% | RXF 393 renal 108% | SF-268 CNS 106% | SF-295 CNS 101% | SF-539 CNS 101% | UACC-257 melanoma 104% | M14 melanoma 118% | HCT-15 colon 107% | HT29 colon 109% | SNB-19 CNS 109% | U251 CNS 109% | PC-3 prostate 101% | SK-MEL-5 melanoma 104% | UACC-62 melanoma; 10 µM 102% | LOX IMVI melanoma 104%
